KB-V1 MDR tox: qHTS assay for MDR1-selective chemotherapeutics: Primary screen using the drug-selected MDR subline cells KB-V1 | KB-V1 MDR cells viability, CellTiter-Glo, 72 h | Potency, µM (titrated, usually from 46.1 µM), actives largely listed as cytotoxic | 400,000 tested, 3.4% active; further: nearly all actives have a fitted effect of over 60% in size
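Compound-treated KB-V1 multidrug-resistant cells, 72 h, 37 degrees C; viability by CellTiter-Glo. Fitted qHTS curves give the values.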
KB-3-1 cytotox: qHTS assay for MDR1-selective chemotherapeutics: Primary screen using the parental adenocarcinoma cell KB-3-1; KB-3-1 viability, CellTiter-Glo ATP luminescence, 72 h; Potency, µM (top dose mostly 46.1 µM), actives largely listed as cytotoxic; 400,000 tested, 1.4% active; AID 1347075, 2019; further: nearly all actives have a fitted effect of over 60% in size
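KB-3-1 cells, DMEM (no phenol red) + 10% FBS; compound by pin transfer, 72 h, 37 °C. Readout: CellTiter-Glo luminescence after 10 min. Data normalized, curve-fitted.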
HT1080-NT tox: qHTS for induction of synthetic lethality in tumor cells producing 2HG: qHTS for the HT-1080-NT fibrosarcoma cell line; HT-1080-NT fibrosarcoma viability, CellTiter-Glo ATP luminescence, 48 h; Potency, µM (titrated, usually from 46.1 µM), most hits filed as cytotoxic; 360,000 tested, 1.6% active;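 further: NT is the 2HG producing partner of a matched IDH1 knockdown line; nearly all actives have a fitted effect of over 55% in size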
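HT-1080-NT; 750 cells/well; 5% FBS RPMI; 48 h compound, 37 degrees C; CellTiter-Glo luminescence; curve fitting and curve-class assignment.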
HT1080 IDH1KD tx: qHTS for induction of synthetic lethality in tumor cells producing 2HG: qHTS for the HT-1080-IDH1KD cell line. Potency, µM (series often up to 46.1 µM), most hits filed as cytotoxic. HT-1080 IDH1 knockdown viability, ATP luminescence, 48 h. 360,000 tested, 2% active
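Assay cells: HT-1080 with IDH1 knockdown, 750 per well, RPMI/5% FBS. Exposure: 48 h at 37 °C following 2 h pre-incubation. Read: CellTiter-Glo luminescence; fitted concentration-response, curve class assigned.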
TDP1 cell noCPT: qHTS for Inhibitors of human tyrosyl-DNA phosphodiesterase 1 (TDP1): qHTS in cells in absence of CPT | DT40 Tdp1-/- hTDP1 cells, no CPT, ATP luminescence, 48 h | Potency, µM (titrated, usually from 46.2 µM), most hits filed as inhibitors | 420,000 tested, 15% active; further: nearly all actives have a fitted effect of over 55% in size
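Camptothecin absent (DMSO only). Human TDP1-complemented DT40 knockout cells, 400 cells/well, 37 °C for minimum 48 hr; ATP measured via CellTiter-Glo, 30 min dark incubation, luminescence.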
TDP1 cell CPT: qHTS for Inhibitors of human tyrosyl-DNA phosphodiesterase 1 (TDP1): qHTS in cells in presence of CPT; chicken DT40 Tdp1-/-;hTDP1 cells + 20 nM CPT, ATP luminescence, 48 h; Potency, µM (highest dose often 46.2 µM), actives largely listed as inhibitors; 420,000 tested, 12% active; further: nearly all actives have a fitted effect of over 55% in size
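Chicken DT40 Tdp1-/- cells complemented with human TDP1, 400 cells/well, exposed to compounds plus 20 nM camptothecin for at least 48 h at 37 C; viability read as ATP content by CellTiter-Glo luminescence.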
A number is an active result; 0 = inactive; ? = inconclusive; - = no result shown; [ ] = another dose, or the depositor's remark. Sampled rows, rich in hits. Any-hit rate of the full collection: about 19%. The call rests on the fitted dose curve; in most records, active means well fitted curve in the direction sought with a large enough effect; inconclusive means small, poorly fitted or top-dose-only effect, or another doubt; inactive means no such curve, though single readings can be large; an effect the other way counts as inactive or inconclusive.

SMILES	KB-V1 MDR tox	KB-3-1 cytotox	HT1080-NT tox	HT1080 IDH1KD tx	TDP1 cell noCPT	TDP1 cell CPT
COc1ccc(-c2csc(NC(C)c3nc4cc(Cl)c(Cl)cc4n3CCOCCO)n2)cc1 (centres undefined)	0	0	0	0	18.4µM	?
Cc1ccc(CCNC(=O)c2ccc(CSc3nc4ccncc4n3Cc3ccc(F)cc3)cc2)cc1	0	0	-	-	16.4µM	16.4µM
CC(OC(=O)Cn1[nH]c(=O)c2ccccc2c1=O)C(=O)Nc1cccc(Cl)c1 (centres undefined)	0	0	0	0	0	?
Cc1cccc(NC(=O)COC(=O)c2cccc3c2C(=O)c2ccccc2C3=O)c1C	?	0	0	0	16µM	?
C=CCCCCCCCCC(=O)O	-	-	-	-	0	0
COc1cccc(C2=NOC(C(=O)NCc3cccnc3)C2)c1 (centres undefined)	0	0	0	0	?	0
Cc1c(C(=O)N(C)CCOc2ccccc2)oc2c(Cl)cccc12	20.6µM	0	0	0	?	0
COC(=O)c1ccc(NC(=O)CN2CCC(NC(=O)c3ccccc3F)CC2)cc1	0	0	0	0	?	0
CCn1cc(C(=O)NCc2ccco2)c(=O)c2ccc(C)nc21	0	0	0	0	?	0
CC(C)CCn1c(O)c(N=NC(=O)Cn2ccc(C(F)(F)F)n2)c2ccccc21	0	0	0	0	23µM	21µM
CCc1ccc(OCC(=O)N(Cc2ccc(C)cc2)Cc2ccco2)cc1	0	0	-	-	20.6µM	?
COc1ccc(NC(=O)c2cc3c(C)nn(-c4ccccc4)c3s2)c(OC)c1	0	0	-	-	?	?
O=C(COC(=O)c1ccccc1)c1ccc(S(=O)(=O)N2CCCCC2)cc1	0	0	0	0	0	0
CCOc1ccc(/C=C2/SC(=O)NC2=S)cc1	0	0	0	0	?	0
CCCCNC(=O)c1cc(-c2ccc(F)cc2)on1	16µM	18µM	?	?	?	13µM
Cn1nccc1C(=O)N1CCC(Cc2ccccc2)CC1	0	0	0	0	?	?
CCOC(=O)c1ccc(NC(=O)C2(c3ccc(Cl)cc3)CCCC2)cc1	?	?	0	0	?	16µM
Cc1ccc(C(=O)N/N=C/c2c(O)ccc3ccccc23)cn1	0	0	?	?	2.9µM	3.3µM
Cc1cccc(C(=O)NCCC(=O)Nc2ccc(C#N)cc2)c1	0	0	0	0	0	0
CCOC(=O)/C(=C/C=C1\Sc2cc(OCC)c(OCC)cc2N1CC)C(C)=O	?	0	0	0	4.6µM	7.3µM
CN(Cc1ccc(Cl)s1)C(=O)CSc1nnc(C2CC2)n1C1CC1	0	0	0	0	0	0
COc1ccc(OCC(=O)Nc2ccc(Cl)c(-c3nc4ncccc4o3)c2)cc1	0	0	-	-	0	0
COc1ccc(CN(C(=O)/C=C/c2ccccc2Cl)C2CCS(=O)(=O)C2)cc1 (centres undefined)	0	0	0	0	23µM	?
CCc1nnc(N/N=C\c2ccc(OC(C)=O)c(OC)c2)n1N	0	0	?	18.4µM	0	0
CC1CCC/C(=N\NC(=S)NCc2ccccc2)C1 (centres undefined)	0	0	0	0	0	0
SMILES	KB-V1 MDR tox	KB-3-1 cytotox	HT1080-NT tox	HT1080 IDH1KD tx	TDP1 cell noCPT	TDP1 cell CPT
CC1=CC(C)(C)N=C(Nc2ccc(C)cc2)S1	0	0	?	?	?	?
O=C(Nc1ccccc1)c1nc[nH]c1C(=O)NCCN(CCNC(=O)c1[nH]cnc1C(=O)Nc1ccccc1)CCNC(=O)c1[nH]cnc1C(=O)Nc1ccccc1	0	?	?	?	23µM	?
S=C(NCCc1ccccc1)Nc1ccc(Br)cn1	?	0	0	0	14.6µM	?
CCOC(=O)c1cnc2cc(-c3ccc(OCC)cc3)nn2c1-c1ccccc1	-	-	-	-	8.2µM	14.6µM
CNc1nc(NCc2ccc(N(C)C)cc2)c2sccc2n1	0	0	?	?	16.4µM	18.4µM
C=CCn1c(CNc2ccc(C)cc2)nnc1SCC(=O)N/N=C/c1ccc(O)cc1O	0	0	?	0[9.24 µM]	?	18µM
CCOC(=O)c1sc(=NC(=O)c2ccc(C)cc2)n(C)c1C	0	0	0	0	?	0
COc1ccccc1N(CC(=O)Nc1cccc(C(F)(F)F)c1)S(C)(=O)=O	0	0	0	0	0	0
O=C(Nc1ccn(CCCNCC(c2ccccc2)c2ccccc2)c(=O)n1)OCc1ccccc1	0	0	?	?	23µM	?
CCOc1ccc(CCN2C(=S)N([C@@H](CC(C)C)CN3CCCC3CN3C(=S)NC[C@@H]3Cc3ccc(O)cc3)C[C@@H]2Cc2ccccc2)cc1 (some centres undefined)	?	?	0	0	?	16.4µM
CCN(CC(=O)Nc1cccc(Br)c1)Cc1nc2ccccc2c(=O)[nH]1	0	0	0	0	4.6µM	5.2µM
COc1cccc(-c2cc(C(=O)Nc3ccc([N+](=O)[O-])cn3)c3ccccc3n2)c1	0	0	0	0	12µM	?
O=C(C1=C[C@H](c2ccccc2)C[C@H](OCc2ccc(CO)cc2)O1)N1CCOCC1	0	0	0	0	0	0
Cc1ccc2c(c1)nnn2C1CCN(S(=O)(=O)c2ccc(C(=O)N(C)C)cc2)CC1	9.2µM	?	0	0	?	0
CSc1nc(N)nc2c1ncn2CC(=O)NCc1ccc2c(c1)OCO2	0	0	0	0	8.2µM	16µM
CN(CC(=O)Nc1ccc(Cl)c(C(F)(F)F)c1)C(=O)CC1Sc2ccccc2NC1=O (centres undefined)	-	-	0	0	13µM	13µM
CCc1nc(NCCc2ccccn2)c2nnn(Cc3ccccc3F)c2n1	0	0	0	0	?	0
COc1ccc(-c2nc3cc(C)ccn3c2NC(=O)c2c(F)cccc2Cl)cc1	0	0	0	0	0	0

From PubChem BioAssay
